Assay results: ChEMBL document CHEMBL4513216, “Probing the Open Global Health Chemical Diversity Library for Multistage-Active Starting Points for Next-Generation Antimalarials” (ACS Infect Dis, 2020)
About 8,600 (12%) of roughly 69,000 compounds showed an effect of 50% or more. The list comes from a sample in which strong results are over-represented; it also holds similar structures and randomly drawn compounds.

What follows are compounds tested on Plasmodium berghei (assay: Screen against P. berghei liver stage (PbLuc), transformed with Luciferase, at 10uM). Details: tested at 10 uM.
Assay type: functional, HepG2

SMILES | INHIBITION
Cc1cc(-c2cnn(CCNC(=O)CCn3cccn3)c2C2CC2)on1 | -1.85%
O=C(CCc1nnc(-c2ccsc2)o1)NCC1CCN(C2CC2)C1 (stereo not drawn) | -6.04%
NC(=O)c1cnn2c1NCC(CNCCCc1ccccc1)C2 (stereo not drawn) | 6.35%
COCCN1C[C@H]2CCC[C@@H](CNc3ncccn3)[C@H]2C1 | 77.4%
CC(C)NC(=O)N1CCC[C@H]1C(=O)NCCCc1cnn(C)c1 | -34.6%
CC(CNC(=O)N1CCN(CC(F)F)CC1)Cc1cccs1 (stereo not drawn) | -13.2%
CC(Cc1c(F)cccc1F)NC(=O)NCc1ncnn1C (stereo not drawn) | 51.4%
CN(C)C(=O)c1cc2c(nc1NCC1CC1)CCN(CC1CC1)CC2 | 38.2%
Cc1cc(N2CCC(CO)(CC3CCCCO3)CC2)c2ccccc2n1 (stereo not drawn) | 47.6%
Cc1ccc(NC2CCN(C(=O)COCC3CC3)CC2)nn1 | 56.6%
O=C(O)c1cn(-c2ccccn2)c(=O)c2ccccc12 | -44.2%
CCCS(=O)(=O)N1CCO[C@H]2[C@@H](Oc3cccnc3)CC[C@@H]21 | 10.5%
CS(=O)(=O)N1CCC2(CCN(C(=O)c3cccs3)CC2)CC1 | 32.1%
OCc1ccc(CN2CCC(n3cc(C4CCCCC4)nn3)CC2)o1 | 48.8%
Cc1nnc(NCCC(=O)N(C)Cc2ccccc2)c(C#N)c1C | -5.65%
O=C(CN1CCCCC1Cn1cccn1)NC1CCN(C2CC2)CC1 (stereo not drawn) | 26.8%
CN(C)C(=O)c1nn(C)c2c1CN(Cc1cccs1)C2 | -6.23%
O=C(C1CCOCC1)N1C[C@H]2CCC[C@@]2(COCc2ccccn2)C1 | 53%
O=c1[nH]c(CCN2CCCCC2Cn2cccn2)nc2ccccc12 (stereo not drawn) | 36.1%
COc1ccc(-c2cc(CN)nc3ccnn23)cc1 | 35.2%
CCCn1ncc(C(=O)NC2CCN(C3CCOCC3)CC2)c1C | 59.3%
COc1ccc(OC)c(CNc2nnc(C(C)(C)C)o2)c1 | -10.9%
Cc1ccc(SCC2CNc3nc4ccccc4c(=O)n32)c(C)c1 (stereo not drawn) | 49.9%
O=S(=O)(c1ccc(-c2cnco2)cc1)N1CCC2(CCCNC2)C1 (stereo not drawn) | 35.7%
CNC(=O)[C@H]1CC[C@@H]2[C@@H](CCN2CCOCc2ccccc2)O1 | 45.7%
CCc1c(C)nc2cc(-c3nccn3C)nn2c1N1CCCC(CO)C1 (stereo not drawn) | 10.62%
CN(C)CCNCCC(Cc1ccccc1)C1CCOC(C)(C)C1 (stereo not drawn) | 23.1%

SMILES | INHIBITION
CN(C)CCN(Cc1ccc(Cl)cc1)C(=O)c1cnccn1 | 68.3%
O=C(c1ccc(F)cc1)N1CCN2C[C@H](Oc3cccnc3)C[C@H]2C1 | 44.2%
CCOc1ccccc1-n1c(C2CC2)n[nH]c1=O | -8.25%
Cn1cc(CC2CCN(C(=O)NCc3csc(C4CC4)n3)C2)cn1 (stereo not drawn) | 11.8%
O=C(Cn1c(=O)[nH]c2cn(-c3ccccc3)c(=O)n21)Nc1ccccc1 | 23.2%
CCC(C(=O)NCC1CCN(c2ccncc2)CC1)N(C)C (stereo not drawn) | 34.9%
CCc1nc2ccccc2n1C(CC)C(=O)N(C)Cc1noc(C)n1 (stereo not drawn) | 31.1%
CNCC(=O)Nc1ccc(-c2cnc(NCCS(C)(=O)=O)nc2)cc1 | 54.5%
Cc1ccc(NC(=O)C2CSCN2C(=O)c2cccnc2)c(C)c1 (stereo not drawn) | 0.8%
OCCNc1nccc(-c2c[nH]nc2-c2ccncc2)n1 | 41.2%
Cc1cccc(N2CCN(C(=O)CNCCn3cccn3)CC2)c1 | -76.5%
CCc1cc(N(C)Cc2noc(CC(C)C)n2)ncn1 | 57.6%
CC(C)N1CCC(CNC(=O)CCc2cc(F)ccc2F)C1 (stereo not drawn) | -20.3%
Cn1cc(CC(=O)N2CCC(Nc3cccnn3)CC2)c2ccccc21 | 66.8%
CC(=O)c1ccc(CNC(=O)c2cc(C)nn2C)nc1C | -34%
Cc1ncsc1C(=O)NCCSCc1cccs1 | 63.4%
NCCN1CCC(c2nnc(Cn3ccnc3)n2C2CC2)CC1 | 62.3%
CCCC(C)CN1CCC(n2cc(CCCO)nn2)CC1 (stereo not drawn) | 13.7%
Cc1nc(C)n(CC2CCCN2CCOc2ccccc2F)n1 (stereo not drawn) | -83.4%
Cc1ccc(C(=O)N2CCN(Cc3ccsc3)CC2)n1C | 9.32%
CCC(C)(C)C(=O)N1C[C@@H]2C[C@@H](c3nnc(C)[nH]3)O[C@@H]2C1 | 30.5%
COC(=O)CCCC(=O)N1CCCCC1c1ccc(F)cc1 (stereo not drawn) | 34.1%
CCC(O)CNc1ccc(-c2nc(CC(C)C)no2)cn1 (stereo not drawn) | 1.79%
COc1ccc(CN2CC(O)CN(C(=O)c3ccccc3)CC2=O)cc1 (stereo not drawn) | 23%
CCOC(=O)N1CCC(NCC2CCN(c3cnn(C)c(=O)c3)C2)CC1 (stereo not drawn) | 26.6%
O=C(NCCC1CN(Cc2c[nH]cn2)CCO1)c1ccccc1O (stereo not drawn) | 18.6%
